FMDV antiviral – foot and mouth disease virus antiviral activity. FMDV antiviral cell-based qHTS. Potency, µM (series often up to 57.9 µM), for inactives: at the highest dose activity change, negative = inhibition, most hits filed as inhibitors. 410,000 compounds, 1.2% hits. AID 1159524; calls by dose curve; tested in HEK293T cells; note: read-out not given here; nearly all actives have a fitted effect of over 45% in size
Sm TGR block – blocks Schistosoma mansoni thioredoxin glutathione reductase; Q962Y6; purified TGR, DTNB reduction, TNB absorbance 405 nm; Potency, µM (doses to about 114 µM), without a hit: top-dose activity change, negative = inhibition, actives largely listed as inhibitors; 360,000 compounds, 3% hits; note: nearly all actives have a fitted effect of over 60% in size
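First, TGR (20 nM dispensed) and NADPH were mixed with compound. Second, a 15 min room-temperature incubation followed. Third, further NADPH and then DTNB were added to start the reaction. Finally, TNB absorbance was monitored kinetically.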
TbPYK inhibitor – inhibitors of Trypanosoma brucei pyruvate kinase; TbPYK enzyme, Kinase-Glo Plus ATP luminescence, 45 min; Potency, µM (highest dose often 76.8 µM), for the others: at the highest dose activity, negative = inhibition, most hits filed as inhibitors; 410,000 compounds, 0.12% hits; AID 624173; note: nearly all actives have a fitted effect of over 50% in size
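Luminescence from Kinase-Glo Plus, added after a 45-minute room-temperature reaction, served as the end-point read-out. The enzyme and substrate were preincubated with compound before ADP (130 uM final) initiated turnover. Concentration-effect curves came from normalized qHTS data.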
RE007 growth inh – less growth of the S. pombe RE007 Vpr strain | S. pombe RE007 Vpr strain, BacTiter-Glo ATP luminescence, 24 h | Potency, µM (highest dose often 92.2 µM), for the others: at the highest dose activity change, negative = less growth, usual class: inhibitors | 360,000 compounds, 0.21% hits; active = well fitted falling curve with a large enough effect; inconclusive = small, poorly fitted or top-dose-only effect; inactive = no such curve, though single readings can be large or run the other way; note: nearly all actives have a fitted effect of over 50% in size
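Fission yeast RE007 carrying one integrated HIV-1 vpr copy, seeded at OD 0.01 in PMG+AL medium with 23 nL pinned compound. Grown 24 h at 30 degrees; viability read by BacTiter-Glo luminescence after 5 min.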
Numbers without * were called inactive; ? = inconclusive; / = no result shown; [ ] = remark or other dose. Compounds with a hit are over-represented: about 3.7% of the library has one in this group of screens. Unless noted, calls come from the whole dose curve; as a rule, active = well fitted curve in the direction sought with a large enough effect; inconclusive = small, poorly fitted or top-dose-only effect, or another doubt; inactive = no such curve, though single readings can be large; an effect the other way counts as inactive or inconclusive. % is set by controls: 0 for no effect and ±100 for the full control effect; potency is the fitted concentration of half-maximal effect.

SMILES | FMDV antiviral | Sm TGR block | TbPYK inhibitor | RE007 growth inh
Cc1ncc2c(c1CNC(=O)/C=C/c1cccs1)CCN(C(=O)c1ccc3c(c1)OCCO3)C2 | 6% | / | / | /
Cc1cc(C)n(CC(=O)N2CCC(n3c(C(C)C)nc4cccnc43)CC2)n1 | -1% | / | / | /
O=C1C=CC(=O)N1c1ccc(Sc2ccc([N+](=O)[O-])cc2)cc1 | / | 3.2µM* | / | /
O=C(Nc1ccc(F)cc1F)c1ccc(-n2cccn2)c([N+](=O)[O-])c1 | -5% | 45µM* | -2% | 0%
O=C(/C=C/c1ccccc1)Nc1nc(-c2ccncc2)cs1 | 13µM* | -4% | -21% | 16%
N[C@@H](Cc1ccc(F)cc1)C(=O)O | -28% | / | -1% | -10%
COc1ccc(NC(=O)CC2C(=O)N(c3ccccc3)C(=O)N2Cc2ccco2)cc1 (centres undefined) | -5% | -13% | 2% | 2%
CCOC(=O)C1=CC[C@@H](c2ccco2)N(S(=O)(=O)c2ccc(C)cc2)[C@H]1C(=O)OCC | 78% | 32µM* | 4% | -4%
C#CCC(Cc1cnc2nc(N)nc(N)c2n1)c1ccc(C(=O)N[C@@H](CCC(=O)O)C(=O)O)cc1 (some centres undefined) | / | / | -3% | /
O=C(c1cccc(F)c1)N1CCC[C@@]2(CCN(c3ccccc3)C2)C1 | -22% | / | -2% | /
Cc1cc(N2CCN(c3cccc(C)c3C)CC2)n2cnnc2n1 | ? | -10% | 0% | /
CC(C)SC1=NC(C)(C)C=C(/C=C/c2ccc(Cl)cc2Cl)N1 | ? | 16µM* | 0% | -14%
CC1(OC(=O)C2CCCC2)C(=O)C=C2C=C(c3ccsc3)N(Cc3ccccc3)C=C2C1=O (centres undefined) | -4% | 1% | 3% | -3%
O=C(O)[C@@H]1CN[C@@H](C(=O)O)C1 | 10% | / | / | /
CCOC(=O)CN1C(=O)S/C(=C/c2cc(C)n(C)c2C)C1=O | 57% | / | -4% | -2%
COc1ccccc1NC(=O)C1CCC(CNS(=O)(=O)c2ccc3c(c2)CC(C)N3C(C)=O)CC1 (centres undefined) | 32µM* | -1% | -5% | /
Cc1ccc(C2C(=O)c3ccccc3C2=O)cc1 | 13% | 1% | 1% | 16%
O=C(CSc1c2c(nc3cc(Cl)ccc13)CCCC2)N1CCN(c2ccccc2F)CC1 | ? | -4% | 0% | /
CN(c1ccccc1)S(=O)(=O)c1ccc(NC(=O)CC(=O)c2ccccc2)cc1 | 40µM* | / | 0% | 42%
CCn1cc(C(=O)NCc2ccc3c(c2)OCO3)c(=O)c2cc(F)c(N3CCN(C(=O)c4ccco4)CC3)cc21 | 14µM* | 2% | -3% | 4%
CCOc1ccc(-c2nnc(Nc3ccc(S(N)(=O)=O)cc3)c3ccccc23)cc1 | -4% | 3% | 1% | /
CCN1CCc2c(sc(-n3cccc3)c2C(C)NC(=O)Nc2ccc(C(=O)OC)cc2)C1 (centres undefined) | 0% | -19% | 4% | /
CCOCCCNC(=O)C(=O)Nc1c2c(nn1-c1ccccc1)CSC2 | -13% | -1% | -2% | /
CNc1oc(-c2ccccc2F)nc1S(=O)(=O)c1ccc(C)cc1 | 6% | 14µM* | -7% | 6%
CC(C)Cn1c(-c2ccco2)nc2c(c(=O)c3ccccc3n2C)c1=O | / | -21% | / | /
SMILES | FMDV antiviral | Sm TGR block | TbPYK inhibitor | RE007 growth inh
COCc1ccc(CN2Cc3ccccc3OC(c3ccccc3OC)C2)o1 (centres undefined) | -3% | / | / | /
CC(C)=C1C2C=CC1C1C(=O)N(c3ccc4c(c3)OCO4)C(=O)C21 (centres undefined) | -1% | 20µM* | -3% | 32µM*
COc1ccc(NC(=O)c2oc3ccc(S(=O)(=O)N4CCCCC4)cc3c2C)cc1 | 18µM* | 7% | 2% | /
Cc1cc(C(=O)CSc2nnc3ccccn23)c(C)n1-c1ccccc1 | 3.2µM* | -6% | -13% | ?
Cc1nc2nc[nH]n2c(=O)c1NS(=O)(=O)c1ccc(Br)cc1 | 1% | 3% | -1% | /
Cc1cccc(C(=O)Nc2ccc(OCc3cc(=O)n4ccsc4n3)cc2)c1 | -11% | 4% | -9% | /
O[C@@H](CNC[C@H](O)[C@H]1CCc2cc(F)ccc2O1)[C@@H]1CCc2cc(F)ccc2O1 | / | / | 0% | /
COc1ccc(-c2noc(-c3cc(C(C)C)[nH]n3)n2)cc1 | 49% | 1% | 0% | /
Cc1ccc(NC(=O)CCn2cccc2)cc1F | 23% | ? | 7% | -9%
CS(=O)(=O)c1nc(S(=O)(=O)c2ccc(Cl)cc2)c(N2CCC(C(N)=O)CC2)s1 | -1% | 11µM* | 1% | -4%
COc1ccc2[nH]c3c(=O)n(CCCCC(=O)NCCN4CCCC4)c(=S)[nH]c3c2c1 | 19% | 45% | 6.3µM* | -5%
N/C(Cc1cccc2ccccc12)=N\OC(=O)c1ccc(Br)o1 | / | 45µM* | / | /
CCOC(=O)CN1C(=O)S/C(=C/c2ccc(C)o2)C1=O | 54% | 40µM* | -3% | -6%
COc1ccc(C)cc1NS(=O)(=O)c1c(C(=O)N2CCCCCC2)c(C)n(C)c1C | 61% | 5.6µM* | 3% | /
COc1cccc(/C=N/Nc2ncccc2[N+](=O)[O-])c1OC | 7.1µM* | -3% | ? | ?
COc1cc(C(c2nnnn2C(C)(C)C)N2CCN(c3nc4ccccc4s3)CC2)ccc1O (centres undefined) | -21% | 0.35µM* | ? | -10%
CCN1CCN(C2CC(=O)NC2=O)CC1 (centres undefined) | / | -3% | / | /
Cc1cc(C)cc(N=Cc2ccc([N+](=O)[O-])s2)c1 | 0% | ? | -14% | 40µM*
C/C(=C\c1cccc(Br)c1)C(=O)c1c(C)cc(C)[nH]c1=O | -23% | 8% | 0% | 5%
CCCN1CCOC(CC(=O)Nc2ccc([N+](=O)[O-])cc2)C1=O (centres undefined) | 3% | 28µM* | 5% | ?
Cc1ccccc1CN1c2ccccc2-c2nc(SCC(=O)NCCc3ccccc3)ncc2S1(=O)=O | 1% | -3% | 0% | /
C#Cc1cccc(C(=O)NCc2nc(-c3ccccc3NC(C)=O)oc2C)c1 | 2% | / | / | /
CC1=C(CC(=O)O)c2cc(F)ccc2/C1=C/c1ccc(S(C)=O)cc1 (centres undefined) | 21% | 20µM* | -3% | 2%[18.4 µM]
O=S1(=O)c2ccccc2C(CCO)N1Cc1ccccc1 (centres undefined) | -8% | 28µM* | 1% | 9%
CC(C)(C=O)C1=CC(=O)c2ccccc2C1=O | 35µM* | 3.2µM* | ? | 8.9µM*
COc1ccc(OC)c(NC(=O)Cc2coc3ccc(C(C)C)cc23)c1 | -15% | -5% | 1% | /

Assay outcomes from PubChem.
